# Laboratory results: PubChem BioAssay (NCI)
# About 79,000 compounds went through this panel and 15% of them were active in at least one assay; those are over-represented in the sample as a whole. Active and inactive are the calls of the source. No stated cut-off is given here; in the data, active means growth inhibition above about 70%; inactive means the rest.
# Experiment: NCI Yeast Anticancer Drug Screen. Data for the bub3 strain (AID 167)
# Settings: S. cerevisiae bub3 mutant strain, at 33.0 µM, hits give high values
# Method in brief: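 Mutant yeast screening strain plus compound; vehicle-treated cultures serve as the 0% inhibition reference.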
row,Structure (SMILES),growth inhibition
1,Cc1cccc2c(C(O)CBr)cc(-c3ccc(Cl)cc3)nc12 (stereo not given),96% (active)
2,CN(C)C[C@H]1CC[C@@H](CN(C)C)C1=O,29% (inactive)
3,CC1=C(SCCO)C(=O)c2ccccc2C1=O,29% (inactive)
4,COC(=O)CCNc1c2ccccc2nc2cccc([N+](=O)[O-])c12,96% (active)
5,CC(/C=C/c1ccc2c(c1)OCO2)[N+](=O)[O-] (stereo not given),99% (active)
6,COC(=O)C1=C(C)NC(C)=C(C(=O)OCCCN2CCC(c3ccccc3)(c3ccccc3)CC2)C1c1cccc([N+](=O)[O-])c1 (stereo not given),98% (active)
7,CCOC(=O)c1cnc2c(C(F)(F)F)cccc2c1N=[N+]=[N-],20% (inactive)
8,O=[N+]([O-])c1cc2no[n+]([O-])c2cc1N1CCCCC1,96% (active)
9,COC(=O)c1ccc(NCC2=CC(=O)C=CC2=O)cc1O,95% (active)
10,CCCCCCCCNC(=O)C1=C(C)NC(C)=C(C(=O)NCCCCCCCC)C1,0% (inactive)
11,S=C(Nc1ccc(Cl)c(Cl)c1)SCc1ccc2c(c1)OCO2,99% (active)
12,O=S(=O)(CCCl)c1ccccc1Cl,94% (active)
13,Nc1ccccc1CC(O)C(=O)O (stereo not given),70% (active)
14,CN(C)c1ccc(Sc2ccc3nc(N)nc(N)c3c2)cc1,-17% (inactive)
15,CC(C)C1=CCC2C(=C1)CCC1C(C)(C(=O)O)CCCC21C (stereo not given) (tested in a mixture with another compound),17% (inactive)
16,Cc1ccc(S(=O)(=O)Oc2cc(Cl)c(Cl)cc2Cl)cc1,-2% (inactive)
17,CSC(=S)Nc1cc(C)ccn1,30% (inactive)
18,CC(C)c1cc(C(C)C)c(O)c(C([O-])[O-])c1.CC(C)c1cc(C(C)C)c(O)c(C([O-])[O-])c1.CC(C)c1cc(C(C)C)c(O)c(C([OH2+])[OH2+])c1.CC(C)c1cc(C(C)C)c(O)c(C([OH2+])[OH2+])c1.[Cu+2].[Cu+2].[OH3+].[OH3+],47% (inactive)
19,Cc1cc(I)ccc1N,90% (active)
20,CC(Br)C(=O)c1ccc2cc(Br)c3ccccc3c2c1 (stereo not given),2% (inactive)

row,Structure (SMILES),growth inhibition
1,O=C(Nc1ccccc1)OCCc1ccc(Cl)c(Cl)c1,75% (active)
2,O=Cc1cccc2ccc3ccccc3c12,4% (inactive)
3,O=[N+]([O-])CC(SCc1ccccc1)c1ccc2c(c1)OCO2 (stereo not given),97% (active)
4,CC1(Cl)CC(O)C2(CC1Br)C1(C)OC1C1OC1(Br)C2(C)C (stereo not given),35% (inactive)
5,Cc1cc(O)cc(O)c1N=Nc1ccc([N+](=O)[O-])cc1,56% (inactive)
6,CCCCCCCCCCCCCC[N+](C)(CC(=O)[O-])Cc1ccccc1 (stereo not given),99% (active)
7,CC1=NN(c2cccc(Cl)c2)C(=O)C1,-36% (inactive)
8,CC(=O)OCc1ccc(O)c(C=O)c1,-8% (inactive)
9,Cc1ccc2ccc3cccc4ccc1c2c34,26% (inactive)
10,Cc1nc(-[n+]2nc(-c3ccncc3)nn2-c2ccccc2)sc1C,38% (inactive)
11,C(CCSC1=NCCN1)CSC1=NCCN1 (tested in a mixture with another compound),99% (active)
12,CCCCCCCCCCC(=O)Cl,-33% (inactive)
13,COC1C=COC2(C)Oc3c(C)c(O)c4c(c3C2=O)/C(=N/C2CCC(O)OC2C)C=C(NC(=O)/C(C)=C\C(=O)C2CC2C(O)C(C)C(O)C(C)C(OC(C)=O)C1C)C4=O (stereo not given),-5% (inactive)
14,S=c1[nH]nc(Nc2ccc(Cl)cc2)s1,-10% (inactive)
15,O=C1CSC(/C=C/c2ccccc2)N1c1ccc(-c2ccc(-n3c(-c4ccccc4)nc4ccccc4c3=O)cc2)cc1 (stereo not given),35% (inactive)
16,O=C1C=CC(=O)N1c1ccc2c(c1)Cc1cc(NC(=O)C(F)(F)F)ccc1-2,21% (inactive)
17,Brc1ccc(-c2cc3c(cc2C2SCCS2)OCO3)cc1,2% (inactive)
18,Oc1ccc2ccccc2c1C(c1ccc(Cl)cc1)c1c(O)ccc2ccccc12,39% (inactive)
19,C[CH2][Sn]([CH2]C)([O]C(=O)C(OC(C)=O)c1ccccc1)[O]C(=O)C(OC(C)=O)c1ccccc1 (stereo not given),53% (inactive)
20,Cc1ccc2ccc(O)cc2c1,14% (inactive)

# Same assay, conditions: S. cerevisiae bub3 mutant strain, at 50.0 µM (retest, dose inferred, filed as 5.0), hits give high values
row,Structure (SMILES),growth inhibition
1,Cc1cccc2c(C(O)CBr)cc(-c3ccc(Cl)cc3)nc12 (stereo not given),96% (active)
2,CN(C)C[C@H]1CC[C@@H](CN(C)C)C1=O,47% (inactive)
3,CC1=C(SCCO)C(=O)c2ccccc2C1=O,77% (active)
4,COC(=O)CCNc1c2ccccc2nc2cccc([N+](=O)[O-])c12,99% (active)
5,CC(/C=C/c1ccc2c(c1)OCO2)[N+](=O)[O-] (stereo not given),98% (active)
6,COC(=O)C1=C(C)NC(C)=C(C(=O)OCCCN2CCC(c3ccccc3)(c3ccccc3)CC2)C1c1cccc([N+](=O)[O-])c1 (stereo not given),97% (active)
7,CCOC(=O)c1cnc2c(C(F)(F)F)cccc2c1N=[N+]=[N-],91% (active)
8,O=[N+]([O-])c1cc2no[n+]([O-])c2cc1N1CCCCC1,-16% (inactive)
9,COC(=O)c1ccc(NCC2=CC(=O)C=CC2=O)cc1O,98% (active)
10,CCCCCCCCNC(=O)C1=C(C)NC(C)=C(C(=O)NCCCCCCCC)C1,-4% (inactive)
11,S=C(Nc1ccc(Cl)c(Cl)c1)SCc1ccc2c(c1)OCO2,98% (active)
12,O=S(=O)(CCCl)c1ccccc1Cl,80% (active)
13,Nc1ccccc1CC(O)C(=O)O (stereo not given),90% (active)
14,CN(C)c1ccc(Sc2ccc3nc(N)nc(N)c3c2)cc1,43% (inactive)
15,CC(C)C1=CCC2C(=C1)CCC1C(C)(C(=O)O)CCCC21C (stereo not given) (tested in a mixture with another compound),97% (active)
16,Cc1ccc(S(=O)(=O)Oc2cc(Cl)c(Cl)cc2Cl)cc1,40% (inactive)
17,CSC(=S)Nc1cc(C)ccn1,94% (active)
18,CC(C)c1cc(C(C)C)c(O)c(C([O-])[O-])c1.CC(C)c1cc(C(C)C)c(O)c(C([O-])[O-])c1.CC(C)c1cc(C(C)C)c(O)c(C([OH2+])[OH2+])c1.CC(C)c1cc(C(C)C)c(O)c(C([OH2+])[OH2+])c1.[Cu+2].[Cu+2].[OH3+].[OH3+],1% (inactive)
19,Cc1cc(I)ccc1N,90% (active)
20,CC(Br)C(=O)c1ccc2cc(Br)c3ccccc3c2c1 (stereo not given),23% (inactive)

row,Structure (SMILES),growth inhibition
1,O=C(Nc1ccccc1)OCCc1ccc(Cl)c(Cl)c1,83% (active)
2,O=Cc1cccc2ccc3ccccc3c12,81% (active)
3,O=[N+]([O-])CC(SCc1ccccc1)c1ccc2c(c1)OCO2 (stereo not given),96% (active)
4,CC1(Cl)CC(O)C2(CC1Br)C1(C)OC1C1OC1(Br)C2(C)C (stereo not given),89% (active)
5,Cc1cc(O)cc(O)c1N=Nc1ccc([N+](=O)[O-])cc1,49% (inactive)
6,CCCCCCCCCCCCCC[N+](C)(CC(=O)[O-])Cc1ccccc1 (stereo not given),99% (active)
7,CC1=NN(c2cccc(Cl)c2)C(=O)C1,33% (inactive)
8,CC(=O)OCc1ccc(O)c(C=O)c1,82% (active)
9,Cc1ccc2ccc3cccc4ccc1c2c34,44% (inactive)
10,Cc1nc(-[n+]2nc(-c3ccncc3)nn2-c2ccccc2)sc1C,60% (inactive)
11,C(CCSC1=NCCN1)CSC1=NCCN1 (tested in a mixture with another compound),98% (active)
12,CCCCCCCCCCC(=O)Cl,64% (inactive)
13,COC1C=COC2(C)Oc3c(C)c(O)c4c(c3C2=O)/C(=N/C2CCC(O)OC2C)C=C(NC(=O)/C(C)=C\C(=O)C2CC2C(O)C(C)C(O)C(C)C(OC(C)=O)C1C)C4=O (stereo not given),7% (inactive)
14,S=c1[nH]nc(Nc2ccc(Cl)cc2)s1,38% (inactive)
15,O=C1CSC(/C=C/c2ccccc2)N1c1ccc(-c2ccc(-n3c(-c4ccccc4)nc4ccccc4c3=O)cc2)cc1 (stereo not given),65% (inactive)
16,O=C1C=CC(=O)N1c1ccc2c(c1)Cc1cc(NC(=O)C(F)(F)F)ccc1-2,90% (active)
17,Brc1ccc(-c2cc3c(cc2C2SCCS2)OCO3)cc1,74% (active)
18,Oc1ccc2ccccc2c1C(c1ccc(Cl)cc1)c1c(O)ccc2ccccc12,92% (active)
19,C[CH2][Sn]([CH2]C)([O]C(=O)C(OC(C)=O)c1ccccc1)[O]C(=O)C(OC(C)=O)c1ccccc1 (stereo not given),54% (inactive)
20,Cc1ccc2ccc(O)cc2c1,23% (inactive)
